The record followed here is paper PMC7826789 (International Journal of Molecular Sciences, 2021).
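Note: KINOMEscan scanMAX binding as percent activity remaining versus control; lower means stronger binding.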

In one test the test system is ABL1(E255K)-phosphorylated. The conditions noted are these: Compound Concentration (nM):1000.
On to `NS(=O)(=O)c1ccc(N/N=C2\C(=O)Nc3ccc(Cl)cc32)cc1` [GW280670X], for which the “Percent Control” value was determined as 100%. Same read-out and setting: the figure for `COc1cccc(-c2c[nH]c3c(N/N=C/c4ccncc4)ncnc23)c1` [GW814408X] is 0.7%; for `COc1ccccc1-c1cc(/C=C2\C(=O)Nc3ncc(Br)cc32)cc(Br)c1O` [GW442130X] it is 83%; for `CC(C)COC(=O)c1ccc2c(c1)/C(=C/Nc1ccc(S(N)(=O)=O)cc1)C(=O)N2` [GW416981X] it is 100%. As to `CC1=C(C(=O)Nc2ccc3[nH]ncc3c2)C(c2ccc(Cl)c(Cl)c2)CC(=O)N1` (stereo not drawn) [GSK299115A], the “Percent Control” value stood at 96%. The same measure, in the same setting: to `COc1ccc(COc2ccc(Cc3cnc(N)nc3N)cc2OC)cc1` [GW632580X] belongs 75%; to `COc1cc(C=NNc2ncnc3c2cnn3-c2ccccc2)ccc1O` [GW513184X], 15%. The same measure, in the same setting: to `Cl.O=C(O[C@H]1CN[C@H](C#Cc2cc3ncnc(Nc4ccc5c(cnn5Cc5ccccc5)c4)c3s2)C1)N1CCOCC1` [GSK200398A] belongs 88%.

For a further test, the system named is ABL1(F317I)-nonphosphorylated. The conditions noted are these: Compound Concentration (nM):1000.
With `COc1cc(/C=N/Nc2ncnc3[nH]ncc23)ccc1O` [GW578748X], the “Percent Control” value stood at 100%. Same read-out and setting: the figure for `NS(=O)(=O)c1ccc(N/N=C2\C(=O)Nc3ccc(-c4cnco4)cc32)cc1` [GW276655] is 69%.

As to `CN1CCN(C(=O)c2ccc(NC(=O)Nc3ccc(N(C)c4ccnc(Nc5ccc(CS(C)(=O)=O)cc5)n4)cc3)cc2)CC1.Cl` [GW830263A], the “Percent Control” value was 96%.

As to `CCS(=O)(=O)c1ccc(OC)c(Nc2ncc(-c3cccc(OC)c3)o2)c1` [GW580509X], the “Percent Control” value is reported as 90%.

For the molecule `Cl.O=S1CCN(Cc2ccc(-c3ccc4ncnc(Nc5ccc(OCc6ccccc6)c(F)c5)c4c3)o2)CC1` [GW576924A], the “Percent Control” value was determined as 100%.

As for `CC1=C(C(=O)Nc2ccc3[nH]ncc3c2)C(c2ccc3ccccc3c2)CC(=O)N1` (stereo not drawn) [GSK270822A], the “Percent Control” value was found to be 100%.

With `COc1ccc2c(-c3ccnc(Nc4cccc(OC(F)(F)F)c4)n3)cnn2n1` [GW810372X], the “Percent Control” value came out at 100%. On the same count and under the same terms, to `Cl.O=C(Nc1ccc(Oc2ccc3[nH]c(NC(=O)c4ccco4)nc3c2)cc1)Nc1cc(C(F)(F)F)ccc1F` [GW683134A] belongs 20%; to `CN(C)c1cc2c(Nc3ccc4c(cnn4Cc4ccccc4)c3)ncnc2cn1` [GW282974X], 84%; to `CCS(=O)(=O)c1ccc(OC)c(Nc2ncc(-c3cccc(F)c3)o2)c1` [GW621970X], 98%. `COc1cc(C)c(N(C)C(=O)CN(C)C)cc1Nc1nc(Nc2cccc(F)c2C(N)=O)c2cc[nH]c2n1` [GSK2219385]: the “Percent Control” value is given as 55%. Same read-out and setting: the figure for `Cl.c1ccc(Cc2nc3ccc(Nc4ncnc5ccccc45)cc3[nH]2)cc1` [GR269666A] is 100%. The same measure, in the same setting: the figure for `COc1ccc2[nH]c3c4[nH]c5ccc(OC)cc5c4c4c(c3c2c1)C(=O)NC4=O` [GW296115X] is 87%; for `CCn1c(-c2nonc2N)nc2c(C#CC(C)(C)O)nc(OCCNC)cc21.Cl` [GSK949675] it is 100%; for `CN(C)CCNC(=O)Nc1ccc(N(C)c2ccnc(Nc3ccc(CS(C)(=O)=O)cc3)n2)cc1.Cl` [GW830900A] it is 93%. Take `NS(=O)(=O)c1ccc(N/N=C2\C(=O)Nc3ccc(C(=O)NCCc4c[nH]cn4)cc32)cc1` [GW300660X]: the “Percent Control” value worked out at 100%.

With `C[C@@H](Oc1cc(-n2cnc3ccc(OC4CCN(C)CC4)cc32)sc1C(N)=O)c1ccccc1Cl` [GSK579289A], the “Percent Control” value is recorded as 52%. Still for that read-out and setting: to `NS(=O)(=O)c1ccc(Nc2ncc(-c3ccccc3)o2)cc1` [GW572399X] belongs 99%; to `Cc1cc(O)cc(C)c1/C=C/c1cncc(C(N)=O)c1` [GW435821X], 90%; to `COc1ccc2cc(-c3c(-c4ccncc4)nc(-c4ccc(S(C)(=O)=O)cc4C)n3C)ccc2c1` [SB-633825], 100%. Turning to `COc1cc2ncn(-c3cc(O[C@H](C)c4ccccc4Cl)c(C(N)=O)s3)c2cc1OC` [GSK237701A], the “Percent Control” value came out at 100%.

Consider `COC(=O)Nc1nc2ccc(Oc3ccc(NC(=O)Nc4cc(C(F)(F)F)ccc4F)cc3)cc2s1.Cl` [GW693917A], for which the “Percent Control” value amounted to 4.5%. On the same count and under the same terms, the figure for `COc1cc2ncnc(Nc3ccc4c(cnn4Cc4ccccc4)c3)c2cc1OC.Cl` [GW282449A] is 100%.

Turning to `C/C(Nc1ccc(S(N)(=O)=O)cc1)=C1/C(=O)Nc2ccccc21` [GW335962X], the “Percent Control” value stood at 88%. Still for that read-out and setting: the figure for `Cl.O=C(Nc1ccc(Oc2ccc3[nH]c(NC(=O)c4ccccc4)nc3c2)cc1)Nc1cc(C(F)(F)F)ccc1F` [GW709042A] is 43%.
